KDM4E inh = blocks human JMJD2E demethylase activity. AID 2147. 1.6% of 230,000 active. Potency, µM (highest dose often 57.1 µM), inactives show at the highest dose activity change, negative = inhibition, hits mostly inhibitors. JMJD2E catalytic domain, FDH-coupled NADH fluorescence (FDH is formaldehyde dehydrogenase);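 also: potency is read from the fitted curve at half-maximal effect; 0% = wells with enzyme and -100% = buffer wells without enzyme; nearly all actives have a fitted effect of over 50% in size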
Target sequence (B2RXH2 1-337 limits assumed): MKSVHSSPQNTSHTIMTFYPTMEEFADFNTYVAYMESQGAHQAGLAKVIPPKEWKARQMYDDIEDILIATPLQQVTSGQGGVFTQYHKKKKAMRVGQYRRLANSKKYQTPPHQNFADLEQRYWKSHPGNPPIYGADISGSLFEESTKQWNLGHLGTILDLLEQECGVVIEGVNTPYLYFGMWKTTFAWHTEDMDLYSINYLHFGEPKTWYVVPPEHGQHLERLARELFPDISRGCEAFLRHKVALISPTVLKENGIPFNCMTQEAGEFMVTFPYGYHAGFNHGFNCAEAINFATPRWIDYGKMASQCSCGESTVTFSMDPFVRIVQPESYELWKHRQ
Tau FP inhib = blocks human tau fibril formation measured by polarization. P10636. K18 P301L tau heparin fibrillization, Alexa594 FP, 6 h. Potency, µM (doses to about 57.7 µM), inactives show at the top dose activity, negative = inhibition, actives largely listed as inhibitors. 0.39% of 280,000 active; also: potency is read from the fitted curve at half-maximal effect; nearly all actives have a fitted effect of over 55% in size
Target sequence (P10636 561-689 P618L limits assumed): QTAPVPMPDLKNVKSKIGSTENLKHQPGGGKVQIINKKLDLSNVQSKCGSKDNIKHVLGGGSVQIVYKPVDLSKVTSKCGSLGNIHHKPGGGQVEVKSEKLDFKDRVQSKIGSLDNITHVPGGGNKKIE
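Compound effects on tau fibrillization are measured by Alexa 594 fluorescence polarization (ex 555, em 632 nm). K18 P301L tau is used at 15 uM with 0.24 uM labeled tracer, and 20 uM heparin induces aggregation over 6 hr at 37 C.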
Sfp inh = Sfp phosphopantetheinyl transferase inhibition; 3.5% of 310,000 active; Biochemical Sfp PPTase activity, qHTS; Q9F4F7; Potency, µM, for the others: largest response in the series, negative = inhibition, hits mostly inhibitors; AID 1490;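 also: the enzyme is Sfp with the accession as filed and its product quenches rhodamine fluorescence; potency is read from the fitted curve at half-maximal effect; 0% = enzyme reaction without inhibitor and -100% = no enzyme wells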
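Step 1, compound plus 15 nM Sfp-PPTase, 15 min, room temperature. Step 2, add rhodamine-CoA (5 uM) and BHQ-2-YbbR (12.5 uM). Step 3, read 525/598 nm fluorescence at 0 and 30 min.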
Tau fluor counter = counter-screen for tau fibril formation inhibitors | tau K18 P301L Alexa594 fluorescence, heparin fibrillization | Potency, µM (doses to about 57.7 µM), for inactives: at the top dose activity change, negative = decrease | 0.93% of 280,000 active | AID 1463; also: potency is read from the fitted curve at half-maximal effect; nearly all actives have a fitted effect of over 55% in size
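Human tau K18 P301L (15 uM unlabeled, 0.24 uM Alexa 594-labeled) in 100 mM sodium acetate pH 7 with 20 uM heparin, 6 hr at 37 C. ThT 30 uM added, 1 hr ambient; Alexa 594 FP and total fluorescence read at 555/632 nm.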
Tau fibril ThT = blocks human tau fibril formation measured by thioflavin T. AID 1460. 2.1% of 270,000 active. recombinant tau K18 P301L, heparin-induced fibrillization, ThT fluorescence. Potency, µM (doses to about 57.4 µM), without a hit: top-dose activity, negative = inhibition, most hits filed as inhibitors. P10636; also: potency is read from the fitted curve at half-maximal effect; nearly all actives have a fitted effect of over 55% in size
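ThT emission at 510 nm, taken 1 hr after adding 30 uM dye, quantifies aggregates formed when 20 uM heparin acts on human tau K18 P301L for 6 hr at 37 C.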
FBPA coupling cs = inhibits coupling enzyme system, counter-screen for aldolase hits | coupling enzyme system counterscreen, AmpLite Red fluorescence | 0.67% of 290,000 active | activity change, negative = inhibition, % at 58.2 µM, hits read low; in the data active = activity change below about -30%
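Final compound at 57.5 uM, incubated 10 min at RT with coupling enzyme reagent (glyceraldehyde-3-phosphate), then 20 min with substrate and AmpLite Red detection. Fluorescence read at 525/598 nm; tests interference with the coupling assay, not aldolase inhibition.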
An asterisk follows results filed as active; ! = a repeat was not active; [ ] = dose if it differs, or a comment. An excerpt weighted towards active compounds, which were near 5.3% of everything screened. Unless noted, calls follow the shape of the dose curve; as a rule, active = well fitted curve in the direction sought with a large enough effect; inconclusive = small, poorly fitted or top-dose-only effect, or another doubt; inactive = no such curve, though single readings can be large; an effect the other way counts as inactive or inconclusive. Unless noted, % is scaled to controls: 0 for no effect and ±100 for the full control effect.

For O=C(c1ccccc1)N1CCC2(CC1)OCCO2 the results were KDM4E inh -3.7%, Tau FP inhib 10.2%, Sfp inh -4.5%, Tau fluor counter 0.1%, Tau fibril ThT -3.3% and FBPA coupling cs 1.5.
`CCCCCCCC/C=C\CCCCCCCC(=O)OC[C@@H](COP(O)(O)=S)OC` gave Sfp inh inconclusive and FBPA coupling cs 6.9.
Screening COc1ccc2c(CN3CC=C(c4ccccc4)CC3)cc(=O)oc2c1 returned KDM4E inh inconclusive, Tau FP inhib -6.9%, Sfp inh 7.3%, Tau fluor counter -7.8%, Tau fibril ThT -15.8% and FBPA coupling cs 0.9.
`O=C1NC(=O)C(=Cc2csc3ccccc23)C(=O)N1` gave KDM4E inh inconclusive, Tau FP inhib 0.2%, Sfp inh 17.8µM*, Tau fluor counter -17.2%, Tau fibril ThT inconclusive and FBPA coupling cs 0.8.
For CCC(=O)N1N=C(c2c(O)n(CCc3ccccc3)c(=O)[nH]c2=O)CC1c1ccc(OC)c(OC)c1 (stereo not given) the results were KDM4E inh 20µM*, Tau FP inhib -1.5%, Sfp inh 21.9%, Tau fluor counter 0.8% and FBPA coupling cs 3.9.
C[C@@H]1NCCc2cc(O)c(O)cc21 was read as KDM4E inh 11.2µM*, Sfp inh inconclusive and FBPA coupling cs -6.9.
C=C(C)[C@]12C[C@@H](C)[C@@]34OC(Cc5ccccc5)(O[C@@H]1[C@@H]3C=C(COC(=O)Cc1cc(OC)c(O)cc1I)C[C@]1(O)C(=O)C(C)=C[C@@H]41)O2 was read as Tau FP inhib -8.3%, Sfp inh 15.8%, Tau fluor counter inconclusive, Tau fibril ThT -4.1% and FBPA coupling cs -5.7.
`COc1ccc2[nH]c(C)c(CCNCc3cc(OC)c(OC)c(OC)c3)c2c1` gave KDM4E inh inconclusive, Tau FP inhib -1.2%, Sfp inh 44.7µM*, Tau fluor counter -10.6%, Tau fibril ThT inconclusive and FBPA coupling cs -11.7.
S=c1[nH]nc(Cn2c(-c3ccccn3)nc3ccccc32)n1-c1ccc2c(c1)OCCO2 was read as KDM4E inh inconclusive, Tau FP inhib 9.2%, Sfp inh 79.4µM*, Tau fluor counter -13.7%, Tau fibril ThT inconclusive and FBPA coupling cs -6.1.
CCOC(=O)C(SP(=S)(OC)OC)c1ccccc1 (stereo not given) was read as Sfp inh inconclusive and FBPA coupling cs 1.0.
C[C@](O)(CS(=O)(=O)c1ccc(F)cc1)C(=O)Nc1ccc(C#N)c(C(F)(F)F)c1 was read as Sfp inh 11.8%.
For Cn1cc(C(=O)C(=O)N[C@H]2CN3CCC2CC3)c2ccccc21 the results were KDM4E inh -1.8%, Tau FP inhib -5.2%, Sfp inh 56.2µM*!, Tau fluor counter -9.4%, Tau fibril ThT -1.3% and FBPA coupling cs 0.2.
CCOc1ccc(C(C)=O)cc1Cc1c(O)[nH]c(=S)[nH]c1=O was read as Sfp inh 44.7µM* and FBPA coupling cs -1.6.
For CC(C)C[C@H]1C(=O)N2CCCC2[C@]2(O)O[C@](NC(=O)[C@@H]3C=C4c5cccc6[nH]c(Br)c(c56)C[C@H]4N(C)C3)(C(C)C)C(=O)N12 (stereo not given in full) the results were KDM4E inh inconclusive, Tau FP inhib 12.1%, Sfp inh 44.7µM*, Tau fluor counter inconclusive and Tau fibril ThT inconclusive.
`COc1ccc(N=Nc2c(O)[nH]c(=S)[nH]c2=O)cc1` gave KDM4E inh -4.7%, Tau FP inhib -4.0%, Sfp inh -26.9%, Tau fluor counter -10.2%, Tau fibril ThT 2.82µM* and FBPA coupling cs 2.9.
`CCOc1c(P(=S)(N(C)C)N(C)C)c(C)nn1-c1ccccc1` gave KDM4E inh -1.8%, Tau FP inhib 11.1%, Sfp inh 11.1%, Tau fluor counter -3.2%, Tau fibril ThT -4.2% and FBPA coupling cs -1.0.
Screening COC(=O)[C@@H]1[C@@H]2C[C@H]3c4[nH]c5cc(OC)ccc5c4CCN3C[C@@H]2C[C@H](OC(=O)/C=C\c2cc(OC)c(OC)c(OC)c2)[C@H]1OC returned KDM4E inh inconclusive, Sfp inh -14.5% and FBPA coupling cs -3.0.
`COc1ccc(CCn2c(O)c(C=NCCN3CCCCC3)c(=O)[nH]c2=O)cc1OC` gave KDM4E inh 1.4%, Tau FP inhib 5.0%, Sfp inh 0.9%, Tau fluor counter -0.2%, Tau fibril ThT -4.1% and FBPA coupling cs 3.3.
For O=c1[nH]c(=S)n(-c2ccc(Br)cc2)c(O)c1C=Nc1ccc(N2CCOCC2)cc1 the results were KDM4E inh -7.9%, Tau FP inhib 3.4%, Sfp inh inconclusive, Tau fluor counter -21.8%, Tau fibril ThT 25.1µM* and FBPA coupling cs -1.2.
For NCCCNCCCCNCCCNC(=O)Cc1ccc(O)cc1 the results were Tau FP inhib 0.7%[11.6 µM], Sfp inh 17.9%, Tau fluor counter -11.4%[11.6 µM], Tau fibril ThT -13.3%[11.5 µM] and FBPA coupling cs 2.8.
For N#CC(C#N)=NNc1cccc(Cl)c1 the results were KDM4E inh -10.8%, Tau FP inhib inconclusive, Sfp inh 56.2µM*, Tau fluor counter inconclusive, Tau fibril ThT 4.47µM* and FBPA coupling cs 19.4.
Screening COC1=CC23CCCN2CCc2cc4c(cc2C3C1O)OCO4 (stereo not given) returned KDM4E inh inconclusive, Tau FP inhib inconclusive, Sfp inh 4.9%, Tau fluor counter inconclusive, Tau fibril ThT 35.5µM* and FBPA coupling cs 0.9.
Cn1cc(C(=O)N2CCCCC2)c2ccccc21 was read as KDM4E inh -9.4%, Tau FP inhib 2.5%, Sfp inh 24.8%, Tau fluor counter 3.3%, Tau fibril ThT -4.7% and FBPA coupling cs 2.2.
CCCCCc1nc2ccccc2c(=O)n1-c1ccc(C)cc1 was read as Tau FP inhib -10.2%, Tau fluor counter -8.5% and Tau fibril ThT -0.1%.
Screening CCC(Sc1ccccc1)C(=O)OC1CC2CCC(C1)N2C (stereo not given) returned Tau FP inhib 1.2%, Sfp inh -25.6%, Tau fluor counter -3.5% and Tau fibril ThT -4.0%.
Screening Cc1ccc2nc3sc(=O)sc3nc2c1 returned Sfp inh inconclusive and FBPA coupling cs 1.9.
For CN(C)C(=S)SC(=S)N(C)C the results were Tau FP inhib -4.8%, Sfp inh 11.2µM*, Tau fluor counter -0.6%, Tau fibril ThT -10.2% and FBPA coupling cs -1.2.
